From PubChem BioAssay AID2685 (National Center for Advancing Translational Sciences (NCATS), 2010) come the findings set out here.

Each structure is given as a SMILES string. Screen size: about 320,000 compounds; about 2,100 (0.66%) were called active. Not shown: some 53% with an inconclusive outcome. The call rests on the fitted dose curve; in most records, active means well fitted inhibition curve with a large enough effect in the signal ratio, with a control signal flat (not every such curve was filed as active); inconclusive means small, poorly fitted or top-dose-only effect, or effect the other way, or a change in a side signal; inactive means flat fitted curve, though single readings scatter; the % refers to the signal ratio. The full list was thinned out, with actives kept by preference.
Potency means the concentration at half of the fitted maximal effect.

This experiment is described as follows: qHTS Assay for Lipid Storage Modulators in Drosophila S3 Cells.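 On cell number change: cells counted by Cell Tracker Red CMTPX staining in the red channel.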 On lipid storage change, negative = inhibition: on the % scale 0 is the no-effect control and ±100 the full control effect. The settings on record: BODIPY lipid droplet fluorescence, 18-24 h, cells fed with added oleic acid; cell number change: measured here: cell count max response; series mostly up to 46.1 µM; lipid storage change, negative = inhibition: at the top concentration. The text has this:
NIH Molecular Libraries Probe Production Centers Network [MLPCN] NIH Chemical Genomics Center [NCGC] MLPCN Grant: 1 R03 MH085686-01 Assay Submitter (PI): Beller, Mathias; Max-Planck-Institut fur Biophysikalische Chemie NCGC Assay Overview: Storing lipids as a reservoir for energy or the anabolism of elementary metabolites is a common feature of probably all cells and is conserved from bacteria to humans. The universal cellular lipid storage organelle is the so-called lipid storage droplet (LD). Although ubiquitous, LDs share a simple structure composed of a hydrophobic core that harbors the storage lipids, which is shielded by a droplet-specific phospholipid monolayer to which proteins are attached. The current model of LD biogenesis involves an incorporation of the lipid core into the membrane leaflets of the endoplasmic reticulum (ER) followed by a subsequent budding-like maturation of a LD, which ultimately pinches off. Once released, LD volume can increase by localized lipogenesis or fusion of existing droplet. Storage lipids are re-mobilized enzymatically by lipase activity. Lipase regulation in the adipocyte is heavily studied and involves multiple components including catecholamine signaling, the LD-associated proteins Perilipin and comparative gene identification (CGI-58) and at least two lipases named hormone sensitive lipase (HSL) and adipocyte triglyceride lipase (ATGL). LD regulation outside of the adipocyte is poorly understood and only few components are known. However, there is an urgent need to learn more about ectopic fat depots as mislocalized storage of lipids, for example in the liver or muscle, is an eminent health problem associated with insulin resistance or the metabolic syndrome. We developed a laser-scanning cytometer assay to enable 1,536-well screening and combined the results of the small molecules screen with an RNAi database based on lipid storage.
Triacsin C (Sigma-Aldrich T-4540), an inhibitor of long-chain fatty acyl CoA synthetase that blocks synthesis of triglycerides, was used as a positive control for lipid under-storage. A total of 23 nL of compound solution of different concentrations were transferred to the assay plates using a Kalypsys pin tool equipped with a 1,536-pin array containing 10-nL slotted pins (FP1S10, 0.457-mm diameter, 50.8 mm long; V&P Scientific). One microliter of oleic acid (400 uM) was added, and the plate was lidded with stainless steel rubber gasket lined lids containing pinholes. […] Fluorescence was detected by excitation of the fluorophores with a 488-nm laser on an Acumen Explorer (TTP Lab Tech). The total intensity in channel 2 (500-530 nm) reflected lipid droplet accumulation. Cells were detected using channel 3 (575-640 nm) with 5-um width and 100-um depth filters. The ratio of the number of objects in PMT channel 2 over the number of objects in PMT channel 3 was also calculated. Percent activity was computed relative to an internal control (100% inhibited lipid droplet deposition due to the presence of 20 uM Triacsin C), which was added to 32 wells/plate.
(In general: Quantitative high-throughput screening tests each substance at several concentrations.)
Consider `COc1ccc(-c2cc(C(=O)N3CCN(c4ncccn4)CC3)c3ccccc3n2)c(OC)c1`, for which the “lipid storage change, negative = inhibition” value was -1.54% (inactive). With `Cc1cc(C)n2c(SCC(C)C)nnc2n1`, the “lipid storage change, negative = inhibition” value is -18.2% (inactive) and the cell number change is -0.577%. Consider `O=C(NC1CCCN(CCc2ccccc2)C1)C1CCCC1` (stereo unspecified), for which the “lipid storage change, negative = inhibition” value was -3.29% (inactive) and the cell number change stood at 8.14%. As to `COc1ccc(NC(=S)NNC(=O)CNc2ccc(Cl)cc2)cc1`, the “lipid storage change, negative = inhibition” value is 18% (inactive). For the molecule `O=C(Nc1ccccc1)c1cccc(N2C(=O)C3C4C=CC(C5CC45)C3C2=O)c1` (stereo unspecified), the Potency is 16.4 µM (active) and the cell number change worked out at -4.48%. On to `O=C(COC(=O)CCc1c[nH]c2ccccc12)Nc1ccc([N+](=O)[O-])cc1`, for which the “lipid storage change, negative = inhibition” value was -0.164% (inactive) and the cell number change is -0.284%.

On to `CCCCn1c(-c2cccc(C)c2)nc2cc3[nH]c(=O)c(C(C)C)nc3cc21`, for which the “lipid storage change, negative = inhibition” value was -14.5% (inactive) and the cell number change is -25.6%. `O=C(N/N=C1\CCCCc2ccccc21)c1ccccn1`: the “lipid storage change, negative = inhibition” value is 4.38% (inactive) and the cell number change is 8.38%.

In the case of `O=S(=O)(NC1CC1)c1ccc(S(=O)(=O)N2CCC3(CC2)OCCO3)cc1`, the outcome was inactive and the cell number change turned out to be 0.569%. As to `COCCNc1ncnc2nc[nH]c12`, the result was inactive and the cell number change was 7.15%.

For the molecule `Cc1ccc(CNC(=O)C(N=C2NS(=O)(=O)c3ccccc32)C(C)C)cc1` (stereo unspecified), the “lipid storage change, negative = inhibition” value is 8% (inactive) and the cell number change is 10.7%. Consider `O=C(CCCn1c(=O)[nH]c2ccsc2c1=O)N1CCN(c2ccccn2)CC1`, for which the “lipid storage change, negative = inhibition” value is -23.2% (inactive) and the cell number change was found to be -2.15%. For the molecule `Cc1c(C)c2ccc(OC(C)C(=O)N3C[C@H]4C[C@@H](C3)c3cccc(=O)n3C4)c(C)c2oc1=O` (stereo partly specified), the “lipid storage change, negative = inhibition” value was -2.98% (inactive) and the cell number change was 10.4%.

Take `COc1cccc(/C=C2\Sc3ccc(C(=O)NCc4cccnc4)cc3N(C)C2=O)c1`: the molecule was classed as inactive and the cell number change is -1.61%. In the case of `CC12CC(c3ccccc3O1)C(C(=O)NCc1ccccc1)C(=O)N2` (stereo unspecified), the Potency is 29.1 µM (active) and the cell number change is 13.7%. With `NC(=O)c1c(NC(=O)c2ccc(F)cc2Cl)sc2c1CCC2`, the “lipid storage change, negative = inhibition” value is -6.16% (inactive) and the cell number change is 3.89%. For the molecule `COc1cccc(/C=N/N(C)C2=NS(=O)(=O)c3ccccc32)c1O`, the “lipid storage change, negative = inhibition” value was 1.01% (inactive) and the cell number change was 12.6%. Take `O=C(N[C@@H](Cc1ccccc1)C(=O)OCc1ccccc1)c1nc[nH]c1C(=O)NC(c1ccccc1)c1ccccc1`: the “lipid storage change, negative = inhibition” value was 3.83% (inactive) and the cell number change is 11.4%. For `Cn1c(N)c(C(=O)/C=C/c2ccccc2)c(=O)[nH]c1=O`, the “lipid storage change, negative = inhibition” value is 10.4% (inactive) and the cell number change stood at 12.4%. For `Cn1nnnc1SCC(=O)Nc1ccccn1`, the Potency is 5.8 µM (active) and the cell number change is -3.74%.

With `N/C(=N\OC(=O)c1cccc2ccccc12)c1ccc(Br)cc1`, the Potency is 10.3 µM (active) and the cell number change came to 18.1%. For the molecule `C=CCSc1nc(O)c(CC)c(=O)n1C(C)CC` (stereo unspecified), the “lipid storage change, negative = inhibition” value is 2.71% (inactive) and the cell number change was -4.8%. Take `O=C(Oc1ccccc1/C=C\C(=O)c1cc2ccccc2o1)c1ccccc1`: the Potency was 14.6 µM (active). For `Cc1ccc(/C=N/NC(=O)c2nnn(-c3nonc3N)c2C)o1`, the molecule was classed as inactive and the cell number change turned out to be -13.6%. Regarding `CC1Cc2ccccc2N1C(=O)c1cc2cccnc2n(C)c1=O` (stereo unspecified), the “lipid storage change, negative = inhibition” value is 4.14% (inactive) and the cell number change was 1.02%. Consider `O=C1c2cccc3c(N4CCCCC4)ccc(c23)C(=O)N1c1ccccn1`, for which the “lipid storage change, negative = inhibition” value is 22% (inactive) and the cell number change is 12.6%.

Turning to `CN(C(=O)C1CCOC1)c1nnc(-c2cnccn2)s1` (stereo unspecified), the cell number change turned out to be 10.4% and the lipid storage change, negative = inhibition was -5.36% [at 9.22 µM] (inactive).
